In the library only some 19% were active in any assay of this set; here they are far more common.
HT1080 IDH1KD tx: HT-1080 IDH1 knockdown cell toxicity (counter line); HT-1080 IDH1 knockdown viability, ATP luminescence, 48 h; Potency, µM (doses to about 46.1 µM), actives largely listed as cytotoxic; AID 686971; 2% of 360,000 active
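In this qHTS, HT-1080 cells depleted of IDH1 are exposed for 48 h at 37 °C to compound titrations. Toxicity is scored from CellTiter-Glo luminescence, with DMSO as full viability and medium alone as none.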
HT1080-NT tox: kills 2HG-producing HT-1080-NT fibrosarcoma cells; HT-1080-NT fibrosarcoma viability, CellTiter-Glo ATP luminescence, 48 h; Potency, µM (series often up to 46.1 µM), actives largely listed as cytotoxic; 1.6% of 360,000 active; AID 686970;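 note: NT is the 2HG producing partner of a matched IDH1 knockdown line; nearly all actives have a fitted effect of over 55% in size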
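750 cells/well, RPMI + 5% FBS; 2 h settle, compound pin-transfer, 48 h at 37 degrees C. CellTiter-Glo 10 min RT, luminescence. Normalized to DMSO and media-only wells.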
TDP1 cell CPT: DT40-hTDP1 cell growth loss with CPT; AID 686979; 12% of 420,000 active; Potency, µM (doses to about 46.2 µM), hits mostly inhibitors; chicken DT40 Tdp1-/-;hTDP1 cells + 20 nM CPT, ATP luminescence, 48 h; note: nearly all actives have a fitted effect of over 55% in size
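Chicken DT40 Tdp1-/- cells stably complemented with human TDP1 were seeded at 400 cells/well in medium containing 20 nM camptothecin, exposed to pin-transferred compounds, and grown at 37 °C for at least 48 hr. Viability was read as ATP luminescence.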
TDP1 cell noCPT: qHTS for Inhibitors of human tyrosyl-DNA phosphodiesterase 1 (TDP1): qHTS in cells in absence of CPT | DT40 Tdp1-/- hTDP1 cells, no CPT, ATP luminescence, 48 h | Potency, µM (series often up to 46.2 µM), hits mostly inhibitors | 15% of 420,000 active | AID 686978, 2013; note: nearly all actives have a fitted effect of over 55% in size
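Readout: luminescence from CellTiter-Glo after 30 min in the dark at RT. Cells: DT40 Tdp1-/- with stable hTDP1, 400/well. Exposure: compounds alone, ≥48 hr, 37 °C.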
IL-1B inflam inh: blocks inflammasome-driven IL-1 beta release; THP-1 LPS/ATP IL-1B secretion, AlphaLISA, 16 h; active compounds read low; activity change, % at 57.5 µM; 4.7% of 360,000 active; AID 743279; in the data active = activity change below about -50%; inconclusive = mostly about -30% to -49%
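THP-1 cells pretreated 1 hr with compounds (up to 57.5 uM final), then stimulated with LPS (250 ng/mL final) plus ATP (1.25 mM final); secreted IL-1B measured by AlphaLISA after 16 hr, decreased signal indicating inhibition.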
Each line names hits and unclear results; the compound was inactive in the other large screens. Unless noted, calls come from the whole dose curve; as a rule, active = well fitted curve in the direction sought with a large enough effect; inconclusive = small, poorly fitted or top-dose-only effect, or another doubt; inactive = no such curve, though single readings can be large; an effect the other way counts as inactive or inconclusive.

Cc1cccc(NC(=O)CN(C)S(=O)(=O)c2ccc3c(c2)c(=O)n(C)c(=O)n3C)c1	none (no result: HT1080 IDH1KD tx, HT1080-NT tox, IL-1B inflam inh)
Cc1ccc(S(=O)(=O)NCc2nnnn2-c2ccc(F)cc2)cc1	none
COc1ccc(CN2CCC(C)(Oc3ccc(C(C)=O)cc3)C2)c2ccccc12 (stereo not drawn)	HT1080 IDH1KD tx inconclusive, HT1080-NT tox inconclusive, TDP1 cell CPT inconclusive, TDP1 cell noCPT inconclusive
COCCn1c(C)cc(C(=O)COC(=O)c2ccc(S(=O)(=O)N(C)C)cc2)c1C	none
COc1ccc(/C=N/N2CCN(c3ccccc3OC)CC2)cc1OC	none
CC(C)(C)c1cc(C(=O)NNc2cccc(Cl)c2)n(Cc2ccccc2)n1	HT1080 IDH1KD tx 18µM, HT1080-NT tox 21µM, TDP1 cell CPT inconclusive, TDP1 cell noCPT inconclusive, IL-1B inflam inh -68
Cc1cc(C)cc(N(CC(=O)Nc2ccccc2)C2=NC3CS(=O)(=O)CC3S2)c1 (stereo not drawn)	TDP1 cell CPT inconclusive, TDP1 cell noCPT inconclusive, IL-1B inflam inh -94.1
O=C(CSc1nnc2c(Cl)cc(C(F)(F)F)cn12)N(Cc1ccccc1)Cc1ccccc1	TDP1 cell noCPT 21µM
O=C(NCCCNC(=O)c1c(Cl)cccc1Cl)c1c(Cl)cccc1Cl	none
Cc1ccc2nc(-c3ccncc3)c(Nc3ccccc3)n2c1	TDP1 cell CPT inconclusive, TDP1 cell noCPT inconclusive
O=C1CCSc2ccc(Cl)cc2N1Cc1ccc(Cl)cc1	TDP1 cell CPT inconclusive, TDP1 cell noCPT 29µM, IL-1B inflam inh inconclusive
CCCCC(=O)N(C)c1c(C)nc2ccc(C(=O)NCc3ccccc3OC)cn12	none
COc1ccccc1C1=CC(=O)C[C@H](c2ccc3c(c2)OCO3)C1	HT1080 IDH1KD tx inconclusive, HT1080-NT tox inconclusive, TDP1 cell CPT 16.4µM, TDP1 cell noCPT 18.4µM
CCN(CC)C(=O)C1=C(C)N(CCCN2CCCC2=O)C(=O)C(CC(=O)NCCN2CCOCC2)C1 (stereo not drawn)	none
COC(=O)[C@@H]1CCCN1Cc1ccc2c(c1)CN(Cc1coc3ccccc3c1=O)CCO2	none (no result: HT1080 IDH1KD tx, HT1080-NT tox, IL-1B inflam inh)
Cc1cccc(CN2C(=O)CCSc3ccc(Cl)cc32)c1	TDP1 cell CPT inconclusive, TDP1 cell noCPT 10µM
O=C(N/N=C/c1cccnc1)c1ccc(NC(=O)c2ccccc2Cl)cc1	HT1080-NT tox inconclusive
CCOC(=O)C1=CCC(c2ccccc2)N(S(=O)(=O)c2ccccc2[N+](=O)[O-])C1 (stereo not drawn)	TDP1 cell CPT inconclusive, TDP1 cell noCPT inconclusive
O=C(/C=C/c1ccncc1)c1cc(Cl)ccc1O	TDP1 cell noCPT inconclusive, IL-1B inflam inh -67
O=C(Nc1nnc2n1CCS2)c1cc(C(F)(F)F)cc(C(F)(F)F)c1	TDP1 cell CPT 5.8µM, TDP1 cell noCPT 4.6µM (no result: HT1080 IDH1KD tx, HT1080-NT tox, IL-1B inflam inh)
CC1=CC(=O)[C@@H]2C[C@H]1C2(C)C	none (no result: HT1080 IDH1KD tx, HT1080-NT tox, IL-1B inflam inh)
CCOC(=O)[C@]12CCCC=C1N(Cc1ccc3c(c1)OCO3)C(=O)[C@H](CC(=O)NCc1ccc(C)o1)C2	TDP1 cell CPT inconclusive, TDP1 cell noCPT inconclusive
COc1ccc([N+](=O)[O-])c(O)c1C(C)=O	none
CCN(CC(=O)Nc1ccc2c(c1)OCCO2)C(=O)C(C)Oc1ccc(F)cc1 (stereo not drawn)	none
Cc1cc(C)c(NC(=O)CN(C)C(=O)CCC(=O)c2ccc(C)s2)c(C)c1	none
COc1ccc(C2CC(=O)c3cnc(NC(=O)c4cccc(OC)c4)nc3C2)cc1 (stereo not drawn)	TDP1 cell CPT inconclusive, TDP1 cell noCPT inconclusive
CCOc1ccc(S(=O)(=O)NCCc2sc(-c3ccc(C)cc3)nc2C)cc1	TDP1 cell CPT inconclusive, TDP1 cell noCPT 16µM (no result: HT1080 IDH1KD tx, HT1080-NT tox, IL-1B inflam inh)
CC(C)C[C@H]1CN([C@@H](Cc2ccc(O)cc2)CN2CCC[C@@H]2CN2C(=S)NC[C@@H]2Cc2ccccc2)C(=S)N1CC1CCCCC1	TDP1 cell CPT 16µM, TDP1 cell noCPT 16µM
CCS(=O)(=O)c1c([N+](=O)[O-])ncn1C	HT1080 IDH1KD tx inconclusive, HT1080-NT tox inconclusive, TDP1 cell CPT 5.17µM, TDP1 cell noCPT 7.31µM
CC(=O)Nc1cc(C(=O)N2CCN(C(=O)c3ccco3)CC2)cc2ncn(CCc3ccccn3)c12	none (no result: HT1080 IDH1KD tx, HT1080-NT tox, IL-1B inflam inh)
COc1ccc(C(=O)c2ccccc2)c2c(O)ccc(C(=O)c3ccccc3)c12	TDP1 cell CPT inconclusive, TDP1 cell noCPT 16µM
CCC(=O)c1cccc(-c2ccccc2)c1CC	IL-1B inflam inh -69.2
O=[N+]([O-])c1cccc(COc2ccccc2CN2CCCCC2)c1	TDP1 cell CPT inconclusive, TDP1 cell noCPT inconclusive
Cc1ccc(-c2nn(C)c(=O)c3ccccc23)cc1S(=O)(=O)NCCN1CCOCC1	TDP1 cell CPT inconclusive, TDP1 cell noCPT inconclusive
COc1ccccc1N1CCN(/N=C/c2ccc(O)c(O)c2)CC1	HT1080 IDH1KD tx inconclusive, TDP1 cell CPT 18µM, TDP1 cell noCPT 9.2µM
CC1(C(=O)NCCc2ccccc2)Cc2c(-c3ccc4c(c3)OCO4)ccnc2O1 (stereo not drawn)	HT1080 IDH1KD tx inconclusive, HT1080-NT tox inconclusive, TDP1 cell CPT inconclusive, TDP1 cell noCPT 2.9µM
COc1ccc(NC(C)=O)cc1NC(=O)C1CCCN1C(=O)c1cccs1 (stereo not drawn)	none
COc1ccc(/C=N\NC(=O)c2ccccc2Br)cc1COc1ccc(F)cc1	TDP1 cell CPT inconclusive, TDP1 cell noCPT 18.4µM
COc1ccccc1-c1c(C)nn2c(N)c(-c3ccccc3)cnc12	TDP1 cell CPT 6.51µM, TDP1 cell noCPT 5.8µM, IL-1B inflam inh -74.0
c1ccc(N2CCCCC2)c(Nc2nc3ccccc3n3cnnc23)c1	TDP1 cell CPT inconclusive, TDP1 cell noCPT 21µM
CCOC(=O)c1c(NC(=O)c2cc3n(n2)C(C(F)(F)F)CC(c2ccccc2)N3)sc(C)c1C (stereo not drawn)	TDP1 cell CPT inconclusive, TDP1 cell noCPT 14.6µM
Cc1cc(C)cc(-n2c(C)nc3cc(C(=O)O)ccc32)c1	none
Cn1cnc([N+](=O)[O-])c1Cl	TDP1 cell CPT inconclusive, TDP1 cell noCPT inconclusive, IL-1B inflam inh -94.8
CC#CCOC(=O)c1c(C)nc2sc3c(c2c1N)CC[C@@H](O)C3	TDP1 cell noCPT 11µM (no result: HT1080 IDH1KD tx, HT1080-NT tox, IL-1B inflam inh)
CN(C)C(CNC(=O)c1cc(S(=O)(=O)N(C)c2ccccc2)ccc1Cl)c1cccs1 (stereo not drawn)	TDP1 cell CPT 5.8µM, TDP1 cell noCPT 6.51µM
